PubChem BioAssay AID624483 (NMMLSC, 2012)
Among all 360,000 compounds or so, about 11,000 (3.1%) were called active. Roughly 2% stayed inconclusive and do not appear here. What follows is part of a selection rich in actives, with near analogues and random picks from the rest. Values without a mark were called inactive. Cut-off read from the data, not from the text of the source: active = fluorescence intensity above about 16000; inconclusive = no clear call, values can overlap the other calls; inactive = below that.

Assay: counter-screen for toxin protease inhibitors: compound fluorescence, primary screen, artefact control for toxin protease inhibitor project, biochemical, multiplex microsphere, HTS (AID 624483)
Details: compound autofluorescence counterscreen, microsphere flow cytometry; active compounds read high

| SMILES | fluorescence intensity |
| --- | --- |
| CCCCC(C(=O)NC(C)(C)C)N(Cc1ccccc1)C(=O)c1snc(C(N)=O)c1N (stereo not given) | 3460 |
| N[C@@H](Cc1ccccc1)C(=O)N1CCOCC1 | 3920 |
| OCc1nc(CO)n(Cc2ccccc2)n1 | 20000 (active) |
| CCc1nc2ccc(C(=O)Nc3cc(-c4ccccc4)ccc3OC)cn2c1N(CC)CC(=O)N(C)C | 3600 |
| Nc1ccccc1-c1nc2ccncc2[nH]1 | 3770 |
| COc1ccc(S(=O)(=O)N2CCC(C(=O)N3CCCC3)CC2)cc1C | 2980 |
| O=C(NCCCN1CCOCC1)c1cc(-c2cccc(O)c2)on1 | 2910 |
| O=c1c([N+](=O)[O-])cccn1Cc1ccc(F)cc1Cl | 4380 |
| COc1ccc(CNC(=O)CN2C(=O)NC3(CCCc4sccc43)C2=O)cc1 (stereo not given) | 5880 |
| CC1(C(=O)Nc2cccnc2)Cc2c(-c3ccccc3)ccnc2O1 (stereo not given) | 2820 |
| Cc1cc(C(=O)COc2ccc(Br)cc2F)c(C)n1C1CC1 | 4210 |
| CCOCC(=O)NCc1ccc2c(c1)cc(C)n2C | 4110 |
| Cc1ccc(NC(=O)COc2ccc(/C=N\NC(=O)c3cccnc3)cc2)cc1C | 4500 |
| COC(=O)c1ccc2nc(-c3cccc(Br)c3)c(Cc3ccc(OC)cc3C)n2c1 | 5220 |
| COc1ccc(CNC2CCCCC2)cc1 | 22800 (active) |
| O=C(NCc1ccc(F)cc1)C1CCC(CNc2c(N3CCOCC3)c(=O)c2=O)CC1 (stereo not given) | 4840 |
| O=C(c1ccc(C(F)(F)F)cc1)N1CCC(=O)N([C@H](COCc2ccccc2)Cc2ccccc2)CC1 | 5850 |
| COCCNC(=O)c1ccc(S(=O)(=O)c2ccc(Cl)cc2)c(NC(C)=O)c1 | 3030 |
| Cc1ccccc1OCC(=O)NNC(=O)c1ccc(-n2cncn2)c([N+](=O)[O-])c1 | 5300 |
| CCN(CC)C(=O)CSc1ncnc2c1cnn2-c1ccccc1 | 3150 |
| CC(C)CN(C(=O)Cn1c(=O)cnc2ccccc21)C1CCS(=O)(=O)C1 (stereo not given) | 7550 |
| Cc1sc(NC(=O)c2ccc3ncsc3c2)c(C(N)=O)c1C | 5240 |
| Cc1ccc2sc(N(CCN(C)C)C(=O)/C=C/c3cccs3)nc2c1C | 4390 |
| Cc1nn(CC(=O)NCCc2ccccc2)c(=O)c2cc3occc3n12 | 4600 |

| SMILES | fluorescence intensity |
| --- | --- |
| C=CCN(CC=C)C(=O)CN1C(=O)c2ccccc2C1=O | 16300 (active) |
| Cc1ccc(S(=O)(=O)N(CC(=O)NCCSC2CCCCC2)c2ccccc2F)cc1 | 7650 |
| COc1cccc2cc(C(=O)NCc3ccc(C)cc3)c(=N)oc12 | 4920 |
| CC(Sc1ccccc1F)C(=O)Nc1cccc(S(=O)(=O)N2CCOCC2)c1 (stereo not given) | 4000 |
| COc1ccc(/C=C2\CCCC3C2=NN(C(=O)c2scnc2C)C3c2ccc(OC)cc2)cc1 (stereo not given) | 22800 (active) |
| CCOC(=O)N1CCN(C(=O)c2cn(C)c3ccc(S(=O)(=O)N(CC)CC)cc3c2=O)CC1 | 2950 |
| O=C(NCC(c1cccs1)N1CCOCC1)c1cc(-c2ccccn2)nc2ccccc12 (stereo not given) | 4740 |
| CCOc1ccc(S(=O)(=O)n2ccnc2)c2ccccc12 | 5760 |
| CC1(C)OC(=O)C2=C(C[C@@H](C3CC3)O[C@H]2CCc2cccc(Cl)c2)O1 | 6150 |
| C/C(=N/NC(=O)CCc1ccccc1)c1ccco1 | 2010 |
| COc1cnc(SCc2ccc(Cl)c(Cl)c2)nc1Cl | 20800 (active) |
| C#CCN(C[C@H]1[C@H](OC(=O)NC2CCCC2)[C@H](OC(=O)NC2CCCC2)C[C@H]2C(=O)N(c3ccccc3)C(=O)[C@@H]12)S(=O)(=O)c1ccc(C)cc1 | 3750 |
| COCCn1c(=S)[nH]c2cc(C(=O)NCCc3ccc(OC)c(OC)c3)ccc2c1=O | 22200 (active) |
| CCc1nc2ccc(C(=O)N3CCN(S(=O)(=O)CC)CC3)cn2c1N(C=O)CCC(C)C | 3570 |
| O=C(NCC1CCCO1)/C(=C/c1ccc(Cl)cc1)NC(=O)c1ccccc1 (stereo not given) | 2550 |
| CC1(C(=O)NS(=O)(=O)c2ccccc2Cl)CCN1C(=O)c1cccc(F)c1 (stereo not given) | 2940 |
| CC1CCC(NS(=O)(=O)c2ccc3c(c2)CC(=O)N3)CC1 (stereo not given) | 6000 |
| S=c1[nH]nc2c3c4c(sc3ncn12)CCCC4 | 2950 |
| O=C(c1ccc(Cl)c([N+](=O)[O-])c1)N1CCN(c2ccccc2)CC1 | 4410 |
| C=CCc1cccc2cc(C(=O)N3CCN(C(=O)OCC)CC3)c(=O)oc12 | 19200 (active) |
| O=C(NCCCN1CCOCC1)c1ccc([N+](=O)[O-])cc1[N+](=O)[O-] | 4500 |
| CC(=O)Nc1cncc(-c2ccccc2CO)n1 | 3670 |
| COc1ccc(OC)c(NC(=O)CC(Cc2ccccc2OC)C(=O)O)c1 (stereo not given) | 21100 (active) |
| CC(C)(C)OC(=O)N/N=C/c1ccc(C(=O)O)cc1 | 2640 |

| SMILES | fluorescence intensity |
| --- | --- |
| CC(=O)Nc1c2c(nn1-c1cccc(C)c1)CSC2 | 5830 |
| Cc1cc(NC(=O)CSc2ncc(C(F)(F)F)cc2Cl)no1 | 3110 |
| COc1ccc(-c2cc(-c3ccc(N)cc3)nc(N)c2C#N)cc1OC | 4760 |
| Cc1ccnc(NC(=O)c2ccoc2C)c1 | 2220 |
| COc1ccc(/C=N/Nc2ncnc3sc4c(c23)CCCC4)cc1O | 1980 |
| O=C(CN1CCN(C(=O)c2ccco2)CC1)Nc1ccc2c(c1)OCO2 | 2540 |
| CCOc1cccc(-c2nn3c(-c4ccccn4)nnc3s2)c1 | 16800 (active) |
| Cc1ccc(S(=O)(=O)N(C)C2(C)CCS(=O)(=O)C2)cc1 (stereo not given) | 21400 (active) |
| O=C(N/N=C/c1sc(N2CCCCC2)nc1-c1cccs1)c1cccnc1 | 16400 (active) |
| COC(=O)c1sccc1NC(=O)c1ccc(Cl)cc1 | 2980 |
| C/C(=N\O)C1(C)N(O)C(C)(C)C(c2ccc(Br)cc2)=[N+]1[O-] (stereo not given) | 25600 (active) |
| Cc1oc(-c2ccccc2F)nc1CS(=O)(=O)CC(=O)NCCCN(C)C1CCCCC1 | 17000 (active) |
| CC(=O)Nc1ccc(SCC(=O)Nc2ccccc2Oc2ccccc2)cc1 | 2020 |
| CCC(C)(C)C1CCC(=NNC(=O)c2ccc(Br)o2)CC1 (stereo not given) | 2520 |
| CC1CCN(C(=O)c2ccc(S(=O)(=O)Cc3cc(F)ccc3F)c([N+](=O)[O-])c2)CC1 | 2510 |
| CNC(=S)NNC(=O)c1sccc1OCc1ccccc1 | 22300 (active) |
| O=C1CCc2cc(S(=O)(=O)N3CCC(C(=O)NCc4ccccc4Cl)CC3)ccc2N1 | 5010 |
| COc1ccccc1Cc1c(-c2ccc(Cl)cc2)nc2ccc(Cl)cn12 | 8280 |
| CCN(CC)C(=O)c1sc2nc(-c3ccccc3)ccc2c1N | 4300 |
| COc1ccc(NC(=O)C2(C)Cc3c(-c4cccc(NC(C)=O)c4)ccnc3O2)cc1OC (stereo not given) | 3020 |
| CCCC1NC(=O)NC(C)=C1C(=O)OCC (stereo not given) | 20200 (active) |
| COc1cc(C2C(C#N)=C(N)Oc3n[nH]c(-c4ccccn4)c32)cc(OC)c1OC (stereo not given) | 22700 (active) |
| Cc1cc2c(cc1C)N1C(=O)c3cc4ccccc4cc3NC(=O)C1C(=O)N2 (stereo not given) | 5850 |
| CCOC(=O)C1=C(CN2CCc3ccccc32)NC(=O)NC1c1cc(C)ccc1C (stereo not given) | 23800 (active) |

| SMILES | fluorescence intensity |
| --- | --- |
| CCOc1ccc(Cl)cc1-c1cc(C(=O)NCc2cccs2)[nH]n1 | 3900 |
| Fc1ccc(-c2ccc(-c3nn4c(-c5ccco5)nnc4s3)o2)cc1 | 3990 |
| Cc1ccc(S(=O)(=O)NC(C)C(=O)Nc2ccccc2C(=O)N2CCCC2)cc1 (stereo not given) | 3260 |
| O=C(O)Cc1ccc(NC(=O)C2CCCCC2C(=O)O)cc1 (stereo not given) | 4130 |
| CCC(C)(C)NC(=O)CN(Cc1cccs1)C(=O)CNS(=O)(=O)c1ccc(F)cc1 | 4360 |
| O=C1C(Sc2cccc(F)c2)=C[C@@]2(O)CC[C@@H](O)[C@]1(Sc1cccc(F)c1)[C@H]2O | 5520 |
| CC(C)OCCCNc1nc2c(c(=O)n(Cc3ccccc3F)c(=O)n2C)n1C | 23400 (active) |
| Cc1oc(-c2cccc(Cl)c2)[n+]([O-])c1C | 3960 |
| CC(C)C1CC2=C(C(=O)OC(C)(C)O2)C(c2ccc(F)cc2)O1 (stereo not given) | 5880 |
| C=C1C(=O)OC2C1CCC(C)=CCCC1(C)OC21 (stereo not given) | 6040 |
| CCN(c1ccccc1)S(=O)(=O)c1ccc(N)cc1 | 5250 |
| CCN(CC)CCN(C)C(c1ccnc2ccccc12)c1nnnn1-c1ccc2c(c1)OCCO2 (stereo not given) | 4670 |
| N=c1c2c3c(sc2nc2n1CCCCC2)CCCC3 | 2860 |
| COc1ccccc1Oc1ccc(S(=O)(=O)Nc2cccnc2)cc1 | 21600 (active) |
| Cc1ccc(N2C(=O)CC(Nc3cccc4ccccc34)C2=O)cc1 (stereo not given) | 3720 |
| COCCNC(=O)c1ccc2nc(Cc3ccc(OC)c(OC)c3)oc2c1 | 4160 |
| O=C(O)c1ccc(COc2c(F)c(F)cc(F)c2F)o1 | 5310 |
| CC(C)c1ccc(NC(=O)NC2CCCCC2)cc1 | 10400 |
| Clc1ccc(-c2cccc3nccn23)cc1 | 3770 |
| COC(=O)[C@@]1(Cc2ccc(F)cc2)[C@H]2c3cc(C(=O)N4CCCC4)n(C[C@H](O)CO)c3C[C@H]2CN1C(=O)c1ccccc1 | 4320 |
| O=C1NC[C@H](CCCCN2C[C@H](Cc3ccc(O)cc3)N(CC3CCCCC3)C(=O)C2=O)N(CCc2ccccc2)C1=O | 4980 |
| CCC(C)(C)c1ccc(OCC(=O)N(C)C)c(C(C)(C)CC)c1 | 4730 |
| CCOC(=O)c1[nH]c(C)c(C(=O)OCC(=O)N2c3ccccc3CC2C)c1C (stereo not given) | 19700 (active) |
